According to PubChem BioAssay (NCATS):
Inconclusive results are not listed. A number with no mark means an inactive call. Active and inactive are the calls of the source. Calls come from the whole dose curve; as a rule, active = well fitted inhibition curve with a large enough effect; inconclusive = small, poorly fitted or top-dose-only effect; inactive = flat fitted curve, though single readings scatter.

Test: qHTS for Inhibitors of Plasmodium falciparum (7G8) proliferation (AID 504316);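 note: 0% = DMSO vehicle and -100% = 0.29 µM artemisinin full kill; nearly all actives have a fitted effect of over 65% in size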
Conditions: P. falciparum 7G8 in erythrocytes, SYBR Green DNA, 72 h; series mostly up to 6.7 µM; activity change, negative = inhibition: at the top concentration
How it was run: (§1)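 Parasite growth measured as SYBR Green DNA fluorescence (ex 485, em 535 nm) after overnight lysis following 72 h culture at 37 °C, 0.3% parasitemia, 2.5% hematocrit. Values normalized against DMSO and 0.29 uM artemisinin controls, with plate-stack correction.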

Structure (SMILES) | Potency | activity change, negative = inhibition
CC(=O)[C@@H]1[C@@H](C)N(Cc2ccccc2)C(=O)N[C@H]1c1cccc(C(F)(F)F)c1 | inactive | –
COC(=O)C1=C(C(=O)OC)[C@@H]2Nc3ccccc3[C@@]23C[C@@H](C(=O)OC)N(C(=O)NC2CCCC2)C3=N1 | – | 9.42%
COC(=O)CCC(=O)OC1(C)C(=O)C2=CN(CCc3ccccn3)C(c3ccc(OC)cc3)=CC2=C(Br)C1=O (stereo not given) | – | -9.48%
COC(=O)N[C@@H](c1cccc(C)c1)[C@]1(C(C)=O)CCCC1=O | – | 9.54%
CCOC(=O)CN1C(=O)N[C@@H](c2cccc(F)c2)C(C(C)=O)=C1C | – | 0.495%
COC[C@@H](O)[C@@H](OC)[C@H](OC)[C@H](Cc1c(OC)cc(OC)cc1OC)OC | – | 9.62%
COc1ccc(-c2nc3c(c4c2C[C@H](c2ccccc2)OC4)CN(C(=O)NCCc2c[nH]c4ccccc24)CC3)c(C)c1 | – | -1.37%
CC(C)CN1C=C2C(=O)C(C)(OC(=O)C3CCCC3)C(=O)C=C2C=C1c1ccsc1 (stereo not given) | – | -2.45%
CCOC(=O)NN=C1C[C@@H](O)[C@@H](O)[C@@H]2[C@H]3C(=O)N([C@@H](C)c4ccccc4)C(=O)[C@@H]3CC[C@@H]12 | – | 11%
C[C@H]1Cc2c(COc3ccccc3)nc3c(c2CO1)CN(C(=O)Nc1cccc(C#N)c1)CC3 | inactive | –
CCO[C@H](c1cc(OC)cc([N+](=O)[O-])c1OC)[C@H](C)C=CCC(=O)OC | – | 5.54%
COC(=O)C1=C(C(=O)OC)[C@@H]2N(C)c3ccccc3[C@@]23C[C@@H](C(=O)OC)N=C3N1 | – | -3.42%
COC(=O)C1=C(C(=O)OC)[C@@H]2Nc3ccccc3[C@@]23C[C@@H](C(=O)OC)N(C(C)=O)C3=N1 | – | -1.04%
COc1ccc(C2=CC3=C(Br)C(=O)C(C)(OC(=O)c4ccco4)C(=O)C3=CO2)cc1 (stereo not given) | – | 10.3%
CCCCc1nc2c(c3c1C[C@H](C)OC3)CN(C(=O)COC)CC2 | – | -4.1%
COC/C=C/C1=CC2=CC(=O)C(C)(OC(=O)c3cnc4ccccc4n3)C(=O)C2=CN1CCN1CCOCC1 (stereo not given) | – | -4.71%

Test: qHTS for Inhibitors of Plasmodium falciparum (HB3) proliferation (AID 504318);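 note: 0% = DMSO vehicle and -100% = artemisinin control; nearly all actives have a fitted effect of over 60% in size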
Conditions: P. falciparum HB3 in erythrocytes, SYBR Green DNA, 72 h; series mostly up to 7.21 µM; activity change, negative = inhibition: at the top concentration
How it was run: as §1

Structure (SMILES) | Potency | activity change, negative = inhibition
COC(=O)CCCC1=CC2=C(c3ccccc3)C(=O)C(C)(OC(=O)C3CCCC3)C(=O)C2=CN1C(CO)CO (stereo not given) | inactive | –
COC(=O)C1=C(C(=O)OC)[C@@H]2N(Cc3ccccc3)c3ccccc3[C@@]23C[C@@H](C(=O)OC)N(C(C)=O)C3=N1 | – | 4.15%
CCN(CC)CCCN1C=C2C(=O)C(C)(OC(=O)C3CCCC3)C(=O)C(c3ccccc3)=C2C=C1CCCC(=O)OC (stereo not given) | – | 1.11%
COCC(=O)N1CCc2nc(-c3ccc(OC)cc3C)c3c(c2C1)CO[C@@H](c1ccccc1)C3 | – | -0.913%
CC(=O)C1=C(C)N(Cc2ccccc2)C(=O)N[C@H]1c1cccc(F)c1 | – | 4.82%
CC[C@@H](C)CN1C(=O)N[C@@H](c2ccccc2)C(C(=O)OC)=C1C | – | 1.16%
CCCCC1=CC2=CC(=O)C(C)(OC(=O)CC)C(=O)C2=CN1c1cccc(C#N)c1 (stereo not given) | – | 1.38%
C[C@H]1Cc2c(-c3ccccc3)nc3c(c2CO1)CN(C(=O)C1CCCCC1)CC3 | – | -5.15%
C=CCN1C=C2C(=O)C(C)(OC(=O)CCC(=O)OC)C(=O)C=C2C=C1C1CC1 (stereo not given) | – | -4.83%
COC(=O)CCC(=O)OC1(C)C(=O)C2=CN(CCc3ccccn3)C(c3ccc(OC)cc3)=CC2=C(Br)C1=O (stereo not given) | – | -2.79%
CC1(OC(=O)C2CCCC2)C(=O)C=C2C=C(c3ccsc3)N(CCCCO)C=C2C1=O (stereo not given) | inactive | –
COC(=O)CC1c2ccccc2C=C(C)N1C(=O)OC (stereo not given) | inactive | –
C[C@H]1Cc2c(COc3ccccc3)nc3c(c2CO1)CN(C(=O)Nc1cccc(C#N)c1)CC3 | inactive | –
CCOC(=O)CN1C(=O)N[C@@H](c2cccc(F)c2)C(C(=O)OC)=C1C | – | -3.96%
